Measured values reported in PubChem BioAssay AID1159580 (chemical genetic matrix, 2015).
The whole screen tested about 5,500 compounds, of which about 2,000 (36%) were called active. About 18% were inconclusive and are not listed. The list shows a part of the results. Values without a mark were called inactive. Rule as the data show it: active = normalized growth mostly below about 0.91 (no sharp cut-off); inconclusive = no clear call, values can overlap the other calls; inactive = mostly above about 0.92.

Experiment: chemical genetic growth profiling, strain panel (AID 1159580);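 also: tested at 20 µM; growth read once vehicle control cultures reached saturation at 30 °C; 1 = growth at the plate median or of vehicle wells; lower values mean less growth of the strain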
Conditions: growth OD

Question: Which normalized growth (S. cerevisiae deletion strains, locus YJR043C, strain POL32, hits give low values) does the source give for O=C(O[C@@H]1Cc2c(O)cc(O)cc2O[C@@H]1c1ccc(O)c(O)c1)c1cc(O)c(O)c(O)c1 here?
Answer: 0.792 (active)

Question: And the normalized growth (S. cerevisiae deletion strains, locus YJR066W, strain TOR1, hits give low values)?
Answer: 0.93

Question: And the normalized growth (S. cerevisiae deletion strains, locus YKL009W, strain mrt4, hits give low values)?
Answer: 1.02

Question: What about the normalized growth (S. cerevisiae deletion strains, locus YKL068W, hits give low values) of the same compound?
Answer: 1.01

Question: And the normalized growth (S. cerevisiae deletion strains, locus YKL085W, strain MDH1 (second series), hits give low values)?
Answer: 0.997

Question: And the normalized growth (S. cerevisiae deletion strains, locus YKL085W, strain MDH1, hits give low values)?
Answer: 0.997

Question: And the normalized growth (S. cerevisiae deletion strains, locus YKL160W, strain elf1, hits give low values)?
Answer: 0.97

Question: And the normalized growth (S. cerevisiae deletion strains, locus YKR001C, strain vps1, hits give low values)?
Answer: 1.04

Question: And the normalized growth (S. cerevisiae deletion strains, locus YKR026C, strain gcn3, hits give low values)?
Answer: 1.03

Question: What about the normalized growth (S. cerevisiae deletion strains, locus YKR091W, strain srl3, hits give low values) of the same compound?
Answer: 1.02

Question: What about the normalized growth (S. cerevisiae deletion strains, locus YLL001W, strain dnm1, hits give low values) of the same compound?
Answer: 0.982

Question: And the normalized growth (S. cerevisiae deletion strains, locus YLL026W, hits give low values)?
Answer: 1.03

Question: What about the normalized growth (S. cerevisiae deletion strains, locus YLL041C, strain sdh2, hits give low values) of the same compound?
Answer: 1.02

Question: And the normalized growth (S. cerevisiae deletion strains, locus YLR027C, strain aat2, hits give low values)?
Answer: 0.993

Question: What about the normalized growth (S. cerevisiae deletion strains, locus YLR039C, strain RIC1, hits give low values) of the same compound?
Answer: 0.715

Question: And the normalized growth (S. cerevisiae deletion strains, locus YLR058C, strain SHM2, hits give low values)?
Answer: 0.883 (active)

Question: What about the normalized growth (S. cerevisiae deletion strains, locus YLR102C, strain apc9, hits give low values) of the same compound?
Answer: 1.01

Question: What about the normalized growth (S. cerevisiae deletion strains, locus YLR113W, strain HOG1, hits give low values) of the same compound?
Answer: 1.01

Question: What about the normalized growth (S. cerevisiae deletion strains, locus YLR221C, strain rsa3, hits give low values) of the same compound?
Answer: 1.01

Question: What about the normalized growth (S. cerevisiae deletion strains, locus YLR258W, strain gsy2, hits give low values) of the same compound?
Answer: 0.952

Question: And the normalized growth (S. cerevisiae deletion strains, locus YLR262C, strain YPT6 (second series), hits give low values)?
Answer: 0.909

Question: And the normalized growth (S. cerevisiae deletion strains, locus YLR268W, strain sec22, hits give low values)?
Answer: 0.94

Question: What about the normalized growth (S. cerevisiae deletion strains, locus YLR320W, strain mms22, hits give low values) of the same compound?
Answer: 1.02

Question: What about the normalized growth (S. cerevisiae deletion strains, locus YLR342W, strain FKS1 (second series), hits give low values) of the same compound?
Answer: 0.628 (active)

Question: And the normalized growth (S. cerevisiae deletion strains, locus YLR342W, strain FKS1, hits give low values)?
Answer: 0.831 (active)

Question: What about the normalized growth (S. cerevisiae deletion strains, locus YLR357W, strain rsc2, hits give low values) of the same compound?
Answer: 0.865

Question: And the normalized growth (S. cerevisiae deletion strains, locus YLR370C, strain arc18, hits give low values)?
Answer: 0.935

Question: And the normalized growth (S. cerevisiae deletion strains, locus YLR371W, strain rom2, hits give low values)?
Answer: 0.916

Question: And the normalized growth (S. cerevisiae deletion strains, locus YLR384C, strain iki3, hits give low values)?
Answer: 1.03

Question: And the normalized growth (S. cerevisiae deletion strains, locus YLR418C, strain cdc73, hits give low values)?
Answer: 0.963

Question: And the normalized growth (S. cerevisiae deletion strains, locus YML016C, strain PPZ1, hits give low values)?
Answer: 0.841 (active)

Question: What about the normalized growth (S. cerevisiae deletion strains, locus YML032C, strain rad52, hits give low values) of the same compound?
Answer: 1.02

Question: And the normalized growth (S. cerevisiae deletion strains, locus YML120C, strain ndi1, hits give low values)?
Answer: 1

Question: And the normalized growth (S. cerevisiae deletion strains, locus YML124C, strain tub3, hits give low values)?
Answer: 1.03

Question: And the normalized growth (S. cerevisiae deletion strains, locus YMR058W, strain fet3, hits give low values)?
Answer: 0.564 (active)

Question: What about the normalized growth (S. cerevisiae deletion strains, locus YMR078C, strain ctf18, hits give low values) of the same compound?
Answer: 1.02

Question: And the normalized growth (S. cerevisiae deletion strains, locus YMR125W, strain sto1, hits give low values)?
Answer: 1.12 [resistant] (active)

Question: And the normalized growth (S. cerevisiae deletion strains, locus YMR129W, hits give low values)?
Answer: 1.03

Question: And the normalized growth (S. cerevisiae deletion strains, locus YMR205C, strain PFK2, hits give low values)?
Answer: 1.03

Question: And the normalized growth (S. cerevisiae deletion strains, locus YMR223W, strain ubp8, hits give low values)?
Answer: 0.985

Question: And the normalized growth (S. cerevisiae deletion strains, locus YMR231W, strain pep5, hits give low values)?
Answer: 0.972

Question: And the normalized growth (S. cerevisiae deletion strains, locus YMR263W, strain SAP30, hits give low values)?
Answer: 0.997

Question: And the normalized growth (S. cerevisiae deletion strains, locus YMR307W, strain GAS1, hits give low values)?
Answer: 0.606

Question: What about the normalized growth (S. cerevisiae deletion strains, locus YNL067W, strain RPL9B, hits give low values) of the same compound?
Answer: 0.961

Question: And the normalized growth (S. cerevisiae deletion strains, locus YNL071W, strain lat1, hits give low values)?
Answer: 1.02

Question: What about the normalized growth (S. cerevisiae deletion strains, locus YNL183C, strain NPR1, hits give low values) of the same compound?
Answer: 0.938

Question: And the normalized growth (S. cerevisiae deletion strains, locus YNL209W, strain ssb2, hits give low values)?
Answer: 0.597 (active)

Question: And the normalized growth (S. cerevisiae deletion strains, locus YNL233W, strain BNI4, hits give low values)?
Answer: 0.932

Question: And the normalized growth (S. cerevisiae deletion strains, locus YNL248C, strain rpa49, hits give low values)?
Answer: 0.973

Question: And the normalized growth (S. cerevisiae deletion strains, locus YNL250W, strain rad50, hits give low values)?
Answer: 1.04

Question: What about the normalized growth (S. cerevisiae deletion strains, locus YNL271C, strain bni1, hits give low values) of the same compound?
Answer: 1.02

Question: And the normalized growth (S. cerevisiae deletion strains, locus YNL298W, strain CLA4, hits give low values)?
Answer: 1.01

Question: What about the normalized growth (S. cerevisiae deletion strains, locus YNL307C, strain MCK1, hits give low values) of the same compound?
Answer: 1.01

Question: And the normalized growth (S. cerevisiae deletion strains, locus YNL322C, strain KRE1 (second series), hits give low values)?
Answer: 1.06

Question: And the normalized growth (S. cerevisiae deletion strains, locus YNR049C, strain mso1, hits give low values)?
Answer: 1.04

Question: And the normalized growth (S. cerevisiae deletion strains, locus YNR052C, strain pop2, hits give low values)?
Answer: 0.989

Question: And the normalized growth (S. cerevisiae deletion strains, locus YOL006C, strain TOP1, hits give low values)?
Answer: 0.507 (active)

Question: What about the normalized growth (S. cerevisiae deletion strains, locus YOL012C, strain htz1) of the same compound?
Answer: 0.447

Question: And the normalized growth (S. cerevisiae deletion strains, locus YOL147C, strain pex11, hits give low values)?
Answer: 1.02

Question: What about the normalized growth (S. cerevisiae deletion strains, locus YOR001W, strain rrp6, hits give low values) of the same compound?
Answer: 1.01

Question: And the normalized growth (S. cerevisiae deletion strains, locus YOR061W, strain CKA2, hits give low values)?
Answer: 0.925

Question: What about the normalized growth (S. cerevisiae deletion strains, locus YOR069W, strain VPS5, hits give low values) of the same compound?
Answer: 0.97

Question: What about the normalized growth (S. cerevisiae deletion strains, locus YOR070C, strain gyp1, hits give low values) of the same compound?
Answer: 0.97

Question: What about the normalized growth (S. cerevisiae deletion strains, locus YOR080W, strain dia2, hits give low values) of the same compound?
Answer: 0.983

Question: And the normalized growth (S. cerevisiae deletion strains, locus YOR083W, strain WHI5, hits give low values)?
Answer: 0.961

Question: What about the normalized growth (S. cerevisiae deletion strains, locus YOR106W, strain vam3, hits give low values) of the same compound?
Answer: 0.622 (active)

Question: And the normalized growth (S. cerevisiae deletion strains, locus YOR136W, strain idh2, hits give low values)?
Answer: 1.01

Question: And the normalized growth (S. cerevisiae deletion strains, locus YOR144C, strain elg1, hits give low values)?
Answer: 1.02

Question: What about the normalized growth (S. cerevisiae deletion strains, locus YOR184W, strain ser1, hits give low values) of the same compound?
Answer: 0.969

Question: What about the normalized growth (S. cerevisiae deletion strains, locus YOR231W, strain MKK1, hits give low values) of the same compound?
Answer: 0.992

Question: What about the normalized growth (S. cerevisiae deletion strains, locus YOR265W, strain rbl2, hits give low values) of the same compound?
Answer: 0.988

Question: And the normalized growth (S. cerevisiae deletion strains, locus YOR270C, strain vph1, hits give low values)?
Answer: 0.923

Question: What about the normalized growth (S. cerevisiae deletion strains, locus YOR290C, strain snf2, hits give low values) of the same compound?
Answer: 0.97

Question: What about the normalized growth (S. cerevisiae deletion strains, locus YOR316C, strain cot1, hits give low values) of the same compound?
Answer: 1.03

Question: What about the normalized growth (S. cerevisiae deletion strains, locus YPL051W, strain arl3, hits give low values) of the same compound?
Answer: 0.776 (active)

Question: What about the normalized growth (S. cerevisiae deletion strains, locus YPL055C, strain LGE1, hits give low values) of the same compound?
Answer: 0.761

Question: What about the normalized growth (S. cerevisiae deletion strains, locus YPL078C, strain atp4, hits give low values) of the same compound?
Answer: 0.986

Question: What about the normalized growth (S. cerevisiae deletion strains, locus YPL106C, strain sse1, hits give low values) of the same compound?
Answer: 0.896

Question: And the normalized growth (S. cerevisiae deletion strains, locus YPL240C, strain hsp82, hits give low values)?
Answer: 1.01

Question: What about the normalized growth (S. cerevisiae deletion strains, locus YPL241C, strain CIN2, hits give low values) of the same compound?
Answer: 0.973

Question: What about the normalized growth (S. cerevisiae deletion strains, locus YPL256C, strain CLN2, hits give low values) of the same compound?
Answer: 1.01

Question: And the normalized growth (S. cerevisiae deletion strains, locus YPR119W, strain clb2, hits give low values)?
Answer: 1.04

Question: What about the normalized growth (S. cerevisiae deletion strains, locus YPR141C, strain kar3, hits give low values) of the same compound?
Answer: 1

Question: And the normalized growth (S. cerevisiae deletion strains, locus YPR163C, strain tif3, hits give low values)?
Answer: 1.03

Question: And the normalized growth (S. cerevisiae deletion strains, locus YPR167C, strain met16, hits give low values)?
Answer: 1.03

Question: And the normalized growth (S. cerevisiae deletion strains, strain wtn01, hits give low values)?
Answer: 0.963

Question: What about the normalized growth (S. cerevisiae strains, strain wild type, hits give low values) of the same compound?
Answer: 0.702 (active)
